Experimental findings from publication PMC8384837, “Expanding the binding specificity for RNA recognition by a PUF domain” are described below.

What all share (experiment): yeast three-hybrid, YBZ-1, SC-Leu-His + 0.5 mM 3-AT, 4 days
What all share (conditions): tags: N-Gal4 AD-HA kept; label: inside an RPR1-promoter hybrid RNA with tandem MS2 sites; ssRNA

The target of experiment [1] is PUM1 PUF domain R5-PRA (Homo sapiens, UniProt Q14671 828-1176, C1007P;Q1011A). The gist of the method: (§1)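 Each repeat of the Pumilio-1 PUF domain was randomized at its three base-contacting residues, and these libraries were co-expressed from a centromeric plasmid with matching RNA elements in strain YBZ-1. After four days on SC-Leu (input) or SC-Leu-His + 0.5 mM 3-AT (selection), the repeat regions were PCR-amplified and Illumina-sequenced. The interaction score compares variant frequency between input and selection as a log change, computed in log2 with a pseudocount of 1 for absent variants.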

Experiment [2] addresses PUM1 PUF domain R5-RSG (Homo sapiens, UniProt Q14671 828-1176, C1007R;R1008S;Q1011G). The method, boiled down: as §1
Experiment [3] deals with PUM1 PUF domain R8-VHR (Homo sapiens, UniProt Q14671 828-1176, N1122V;Y1123H;Q1126R). The gist of the method:
as §1

Experiment [4] deals with PUM1 PUF domain R8-HFS (Homo sapiens, UniProt Q14671 828-1176, N1122H;Y1123F;Q1126S). The gist of the method:
as §1

For experiment [5], the target named is PUM1 PUF domain R8-RFS (Homo sapiens, UniProt Q14671 828-1176, N1122R;Y1123F;Q1126S). The gist of the method:
as §1

Experiment [6] has as its target PUM1 PUF domain R7-KGS (Homo sapiens, UniProt Q14671 828-1176, S1079K;N1080G;E1083S). The method, boiled down: as §1
In experiment [7] the target is PUM1 PUF domain R7-KRS (Homo sapiens, UniProt Q14671 828-1176, S1079K;N1080R;E1083S). The method, boiled down:
as §1

Experiment [8] has as its target PUM1 PUF domain R7-RRT (Homo sapiens, UniProt Q14671 828-1176, S1079R;N1080R;E1083T). The gist of the method: as §1
The target in experiment [9] is PUM1 PUF domain R3-LYA (Homo sapiens, UniProt Q14671 828-1176, C935L;R936Y;Q939A). The gist of the method:
as §1

The target in experiment [10] is PUM1 PUF domain R3-IFL (Homo sapiens, UniProt Q14671 828-1176, C935I;R936F;Q939L). The gist of the method: as §1
The target of experiment [11] is PUM1 PUF domain R3-KSD (Homo sapiens, UniProt Q14671 828-1176, C935K;R936S;Q939D). The gist of the method:
as §1

With “GGCUAGAACUAGUGGAUCCCCCGGCGCCCGGCGGCUCGAGCCCGGGUAAGUGUUAAUAGUCUGCAUGCCGCCGGGCGCCAUGCCUGCAGGUCGACUCUAGAAAACAUG”, the binding signal in [1] was 2.94 log2 enrichment (interaction score); in [2], 2.84 log2 enrichment (interaction score).
For the sequence “GGCUAGAACUAGUGGAUCCCCCGGCGCCCGGCGGCUCGAGCCCGGGUAAGCGUAAAUAGUCUGCAUGCCGCCGGGCGCCAUGCCUGCAGGUCGACUCUAGAAAACAUG”, the binding signal in experiment [3] is 3.33 log2 enrichment (interaction score); in experiment [4] it was 2.47 log2 enrichment (interaction score); in experiment [5], 5.73 log2 enrichment (interaction score).
With “GGCUAGAACUAGUGGAUCCCCCGGCGCCCGGCGGCUCGAGCCCGGGUAAGUUUAAAUAGUCUGCAUGCCGCCGGGCGCCAUGCCUGCAGGUCGACUCUAGAAAACAUG”, the binding signal in experiment [6] was 3.39 log2 enrichment (interaction score); in experiment [7], 2.06 log2 enrichment (interaction score); in [8], 4.83 log2 enrichment (interaction score).
On to “GGCUAGAACUAGUGGAUCCCCCGGCGCCCGGCGGCUCGAGCCCGGGUAAGUGUAAUUAGUCUGCAUGCCGCCGGGCGCCAUGCCUGCAGGUCGACUCUAGAAAACAUG”, for which the binding signal in experiment [9] is 4.81 log2 enrichment (interaction score); in experiment [10] it was 3.79 log2 enrichment (interaction score); in experiment [11], 2.88 log2 enrichment (interaction score).
For the sequence “GGCUAGAACUAGUGGAUCCCCCGGCGCCCGGCGGCUCGAGCCCGGGUAAGUGUGAAUAGUCUGCAUGCCGCCGGGCGCCAUGCCUGCAGGUCGACUCUAGAAAACAUG”, the binding signal in [1] is 1.9 log2 enrichment (interaction score).
